DAX1 inh-1 – inhibits human nuclear receptor DAX1 | HEK293 Gal4-DAX1 luciferase reporter, luminescence | P51843 | inhibition, % at 6.75 µM | actives 0.99% (n = 340,000);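 active = inhibition above the mean over all tested compounds plus 3 SD, cut at about 4.2% in these data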;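 note: inhibition shows as a rise in luminescence from relieved DAX1 repression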
Target sequence (P51843 207-470 limits assumed): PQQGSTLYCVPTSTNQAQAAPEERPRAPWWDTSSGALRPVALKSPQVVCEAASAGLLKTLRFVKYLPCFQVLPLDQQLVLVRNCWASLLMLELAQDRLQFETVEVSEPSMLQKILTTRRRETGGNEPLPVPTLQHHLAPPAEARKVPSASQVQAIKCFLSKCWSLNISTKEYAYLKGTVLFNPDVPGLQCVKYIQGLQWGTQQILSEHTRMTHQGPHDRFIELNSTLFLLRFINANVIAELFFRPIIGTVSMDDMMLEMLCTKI
hcDAF-12 act – activates DAF-12 receptor from parasite H. contortus. HEK293 hcDAF-12 lit1-tk-luc reporter, luminescence; 0% DMSO, 100% Δ7-dafachronic acid. actives 1.4% (n = 370,000). activation, % at 6.8 µM;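 active = activation above the mean of all tested compounds plus 3 SD, cut at about 5.5% in these data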
ssDAF12 agonist – activators of S. stercoralis DAF-12 nuclear receptor; HEK293 ssDAF-12/GRIP1 lit1-tk-luc reporter, luminescence; % of 3 µM dafachronic acid response; activation, % at 6.8 µM; actives 1% (n = 370,000);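 active = activation above the mean over all tested compounds plus 3 SD, cut at about 0.9% in these data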
hgDAF12 agonist – agonists of H. glycines DAF-12 nuclear receptor | HEK293 GAL4-hgDAF12 UAS-luciferase reporter, agonist luminescence; normalized to butyrate control | activation, % at 6.8 µM | actives 1.8% (n = 370,000) | AID 687014;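 active = activation above a cutoff set at the mean of all screened compounds plus 3 SD, cut at about 10% in these data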
DAX1 inh-2 – blocks DAX1 repression of SF-1 activated StAR promoter; actives 1.1% (n = 370,000); HEK293T StAR-luciferase reporter, SF-1/DAX-1 repression relief; inhibition, % at 6.8 µM; AID 652010;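 active = inhibition above the mean over all tested compounds plus 3 SD, cut at about 3.6% in these data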;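 note: higher inhibition means more luminescence from relief of DAX-1 repression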
Large screens that a line does not name were inactive. Only some compounds are listed: those with a hit (about 4.1% of all), similar ones and a draw of the others.

C[C@H]1[C@@H](OC(=O)Nc2ccccc2F)CC[C@@]23CCCN2C(=O)CCC[C@@H]13	none (no result: DAX1 inh-1, DAX1 inh-2)
Cc1ccc(C(=O)N2CCC(C)CC2)cc1C	ssDAF12 agonist 2.2
c1cnc2c(C3NCCc4c3[nH]c3ccccc43)cccc2c1 (centres undefined)	DAX1 inh-1 5.0 (no result: hcDAF-12 act, ssDAF12 agonist, hgDAF12 agonist, DAX1 inh-2)
Nc1nc(-c2ccccc2)[nH]c(=O)c1N=O	DAX1 inh-1 4.2
O=C(NCCc1cccs1)c1cccs1	hgDAF12 agonist 10.6
COc1ccc(CN2C/C(=C/C3=CCCCC3)N(C(=O)OCc3ccccc3)C2=N)c(OC)c1	none (no result: DAX1 inh-1)
Cc1cc(NS(=O)(=O)c2ccc(NC(=O)CSc3nnc(-c4ccccn4)n3Cc3ccco3)cc2)nc(C)n1	none (no result: DAX1 inh-1)
C[C@@H]1OC(c2ccccc2)N(C)[C@H]2C[C@H]3c4[nH]c5cccc(-c6ccccc6)c5c4CCN3C[C@@H]12 (some centres undefined)	none (no result: DAX1 inh-1)
Cc1ccc(C(=O)Nc2ccc(N3CCN(C)CC3)cc2)cc1C	DAX1 inh-1 4.7
Cc1ccccc1/C=C/c1nc2ccccc2c(=O)[nH]1	hgDAF12 agonist 11.1
NC(=O)c1ccccc1OCC(=O)Nc1ccc2c(c1)OCCO2	DAX1 inh-2 4.5
CCCn1c(/N=C/c2ccccc2O)nc2ccccc21	none
O=P(c1ccccc1)(c1ccccc1)C(O)c1ccccn1 (centres undefined)	ssDAF12 agonist 1.2 (no result: DAX1 inh-1)
CC(=O)Cn1ncc(Br)c(Br)c1=O	DAX1 inh-1 6.6
Cc1ccccc1NC(=O)C1Cc2ccccc2CN1C(=O)c1ccco1 (centres undefined)	DAX1 inh-1 5.4
O=S(=O)(Nc1cccc2ccccc12)c1cccs1	hcDAF-12 act 6.1
COC(=O)CCC(=O)c1oc2ccc(Br)cc2c1N	hgDAF12 agonist 11
COc1ccc(N(CC(=O)Nc2cc(Cl)ccc2OC)C2=NC3CS(=O)(=O)CC3S2)cc1 (centres undefined)	none
N#Cc1ccc(/C=C2\CC3(OC(=O)c4ccco4)CCCN2C3)cc1 (centres undefined)	none (no result: DAX1 inh-1)
Cc1cc(C)c2c(CN3CCC(C)CC3)cc(=O)oc2c1C	DAX1 inh-1 4.8
COc1cc(C(=O)Nc2c(C(=O)O)[nH]c3ccc(C)cc23)cc(OC)c1OC	hcDAF-12 act 6.1
COc1cccc(C#Cc2c(CO)[nH]c3ccccc23)c1	hcDAF-12 act 6.2
CC(C)[C@H](NC(=O)c1ccccc1Cl)C(=O)OCc1cc(=O)n2cc(Br)ccc2n1	none
FC(F)(F)c1cnc(COc2cc(Cl)cc(Cl)c2)c(Cl)c1	DAX1 inh-1 5.8
CC(=O)NC(Cc1cccc(F)c1)C(=O)NC1CCN(C(=O)c2cccc(C)c2)CC1 (centres undefined)	DAX1 inh-1 5.4
Cc1ccc(C(=O)/C=C\C(=O)c2ccc(C)cc2)cc1	none
COc1ccccc1C(=O)Nc1cccc(SC)c1	none
Oc1ccc(C=Nc2ccccc2-c2nc3ccccc3[nH]2)c(O)c1	none
Oc1ccccc1-c1nnc(SCCN2CCOCC2)n1Cc1ccccc1	hcDAF-12 act 6.9, ssDAF12 agonist 1.1
CCOC(=O)[C@@]12CCC3=C1N(CCC3)C(=O)[C@H](CC(=O)NCc1cccc(C(F)(F)F)c1)C2	none (no result: DAX1 inh-1)
CCc1ccc(O)c(-c2cc(C(=O)Nc3cccnc3)[nH]n2)c1	hgDAF12 agonist 11.7, DAX1 inh-2 3.8
Cc1[nH]n(-c2ccccc2)c(=O)c1C=NC1CCCCCC1	DAX1 inh-1 5.5
C=CCNC(=O)NCC1CCN(Cc2ccc(OC)cc2)CC1	none (no result: DAX1 inh-1)
COCCCN1CCC2(CCC(c3ccccc3)CC2)C1=O (centres undefined)	none (no result: DAX1 inh-1)
COc1ccc(C(=O)CSc2nnc(-c3ccccc3)n2-c2ccc(Cl)cc2)cc1	none (no result: DAX1 inh-1)
Cn1c(/N=C/c2c(O)ccc3ccccc23)nc2ccccc21	ssDAF12 agonist 1.3
C=CCn1c(COc2ccc(Cl)cc2)nnc1SCC(=O)c1ccc(-c2ccccc2)cc1	none (no result: DAX1 inh-1)
O=C(NC1CCCCC1)C(c1ccnc2ccccc12)n1c(=O)c(-c2ccco2)nc2ccccc21 (centres undefined)	ssDAF12 agonist 1.1 (no result: DAX1 inh-1)
COC(=O)C1CN(C(=O)c2ccc(OC(F)F)cc2)c2ccccc2O1 (centres undefined)	DAX1 inh-1 4.3
Cc1c(C(=O)Oc2ccc(-c3cnc4ccccc4n3)cc2)cccc1[N+](=O)[O-]	none
O=Cc1ccc(OCc2cccc(C(F)(F)F)c2)cc1O	DAX1 inh-1 7.2
Cc1ccccc1NC(=O)Nc1ccc2c(c1)C(=O)N(C)[C@H]1CC[C@H](CC(=O)NCC3CC3)O[C@@H]1CO2	none (no result: DAX1 inh-1)
COc1ccc(-c2cc(-c3ccc(Cl)cc3)n[nH]2)c(O)c1	DAX1 inh-1 5.4, hgDAF12 agonist 11
CC(C)(C)Nc1nc(Cl)nc(Nc2ccccc2)n1	hgDAF12 agonist 11
COc1cccc(NC(=O)n2ccc3ccc(-c4ccc5ccn(C(=O)Nc6cccc(OC)c6)c5c4)cc32)c1	none (no result: DAX1 inh-1)
CCC1CCCCN1c1ccc([N+](=O)[O-])cc1/C=N/NC(=O)Cn1c2ccccc2c(=O)c2ccccc21 (centres undefined)	DAX1 inh-1 6.0
CC(C)(C)c1ccc(OC(=O)N2CCOCC2)cc1	hgDAF12 agonist 11
COc1cccc(OC(C)CCN2CCC(C(O)(c3ccccc3)c3ccccc3)CC2)c1 (centres undefined)	ssDAF12 agonist 0.9 (no result: DAX1 inh-1)
O=C(CN1CCc2ccccc2C1)Nc1ccc(F)cc1	DAX1 inh-1 4.2
COC(=O)/C=c1/sc2nc3ccccc3n2c1=O	none
CC(=O)Nc1ccc(-c2cc(C(=O)O)c3ccc(C)cc3n2)cc1	none
Cc1ccc(-n2c(SCC(=O)Nc3ccc(S(=O)(=O)Nc4cc(C)nc(C)n4)cc3)nnc2-c2cccs2)cc1	none (no result: DAX1 inh-1)
O=C(COC(=O)c1ccc(F)cc1F)Nc1cccc(S(=O)(=O)N2CCOCC2)c1	DAX1 inh-2 3.6
CCOC(=O)N1CCN(C(=O)Nc2ccc3nc(C)sc3c2)CC1	none
Cc1ccc(NC(=S)N=Nc2c(O)[nH]c3ccccc23)cc1	none
CC(C)Oc1ccc(C2NC(=O)c3ccccc3O2)cc1 (centres undefined)	DAX1 inh-1 4.4
O[C@H](COc1ccccc1)CN1CCC(C(O)(c2ccccc2)c2ccccc2)CC1	none (no result: DAX1 inh-1)
CCOC(=O)Cc1csc(NC(=O)c2ccc3c(c2)OCO3)n1	none
O=C(O)c1cc2c(cn1)[nH]c1ccccc12	hcDAF-12 act 6.3
COc1ccc(C2CC(=O)C(c3ccccc3)=CN2Cc2ccccc2)cc1 (centres undefined)	none (no result: DAX1 inh-1)
COC(=O)[C@@]12CCCCC3=C1N(CCC3)C(=O)[C@H]2CC(=O)N1CCN(C(=O)C2CC2)CC1	none (no result: DAX1 inh-1)
O=C(N[C@@H]1CCCc2c1cnn2-c1ccc(F)cc1F)c1ccccn1	none (no result: DAX1 inh-1, DAX1 inh-2)
O=C(Nc1cccc(S(=O)(=O)N2CCOCC2)c1)c1cnn2c(C(F)F)cc(-c3ccccc3)nc12	DAX1 inh-1 5.0

Assay outcomes from PubChem BioAssay.
